The whole screen tested about 2,400 compounds, of which about 1,900 (79%) were called active.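 The calls were made as follows: active = inhibition above the mean of all tested compounds plus 3 SD (cut at about 3% in these data); inactive = the rest.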 The set was probably picked from earlier hits. The list is a sample of the results.
test: SF-1 AF-2 mutant transactivation artefacts – cell-based, luminescence, counter-screen for DAX1 inhibitor project (AID 652136); conditions: HEK293 StAR-luciferase, SF-1 AF2 mutant, at 6.8 µM, stronger effect = higher value;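 also: 0% = DAX-1 transfected cells with DMSO and 100% = cells without DAX-1 with DMSO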

Q: With `COc1ccc2nc(SCc3ccccc3)nc(C)c2c1` as the compound, how does the inhibition read?
A: Its inhibition is 8.35% (active).

Q: For `Nc1ccc(C(=O)Nc2ccccc2N)cc1`, which inhibition is on record?
A: Its inhibition is 42.6% (active).

Q: For `O=C(Nc1ccc2c(c1)CCC2)c1ccc(Br)s1`, which inhibition is on record?
A: The inhibition was 5.35% (active).

Q: For `S=C(c1ccc(-c2ccccc2)o1)N1CCCCC1`, which inhibition is on record?
A: Its inhibition is 5.47% (active).

Q: With `NS(=O)(=O)c1ccc2nc(NC(=O)C3=COCCO3)sc2c1` as the compound, how does the inhibition read?
A: Its inhibition is 5.19% (active).

Q: With `COc1cc(OC)c(C(=O)NNC(=O)c2ccc(NS(=O)(=O)c3cccs3)cc2)cc1OC` as the compound, how does the inhibition read?
A: Its inhibition is -0.43% (inactive).

Q: Which inhibition does the source give for `CCN(CC(=O)Nc1c(F)cccc1F)C(=O)c1cnc(C)cn1` here?
A: Its inhibition is 0.25% (inactive).

Q: For `CN(C(=O)c1cc2c(=O)n3ccccc3nc2s1)C1CCCCC1`, which inhibition is on record?
A: The inhibition was 3.77% (active).

Q: With `C/C(=N\NC(=O)c1ccccc1F)c1ccccn1` as the compound, how does the inhibition read?
A: Its inhibition is -9.06% (inactive).

Q: With `Cc1c(C(=O)Nc2ccccn2)oc2ccc(Br)cc12` as the compound, how does the inhibition read?
A: Its inhibition is 8.11% (active).

Q: For `O=C(N/N=C\C1CC=CCC1)c1ccc(Br)o1` (stereo unspecified), which inhibition is on record?
A: The inhibition was 0.2% (inactive).

Q: With `Cc1ccnc(NC(=O)CCNS(=O)(=O)c2ccc(C)c(C)c2)c1` as the compound, how does the inhibition read?
A: The inhibition was 9.35% (active).

Q: With `C=CCn1c(SCC(=O)Nc2ccc(NC(C)=O)cc2)nc2sc(C)c(C)c2c1=O` as the compound, how does the inhibition read?
A: Its inhibition is -2.48% (inactive).

Q: For `O=C(c1cc(-c2ccccc2O)on1)N1CCCC1`, which inhibition is on record?
A: Its inhibition is 7.17% (active).

Q: With `CCCc1cc(C(=O)Nc2ccc(Cl)cn2)cs1` as the compound, how does the inhibition read?
A: Its inhibition is 6.47% (active).

Q: Which inhibition does the source give for `Cn1ccnc1SCC(=O)Nc1ccc2c(c1)OCCO2` here?
A: Its inhibition is 5.39% (active).

Q: For `COc1ccc(OCc2cc(C(=O)N3CCCC3)no2)c2ccccc12`, which inhibition is on record?
A: The inhibition was 6.26% (active).

Q: For `O=C(NCC1CCCO1)c1cc2c(s1)CCCC2` (stereo unspecified), which inhibition is on record?
A: Its inhibition is 4.63% (active).

Q: For `Clc1ccc(Nc2nc(-c3cccs3)cs2)nc1`, which inhibition is on record?
A: The inhibition was 7.52% (active).

Q: With `Cc1cc(C(=O)NCCc2ccc(Cl)cc2)c(C)o1` as the compound, how does the inhibition read?
A: The inhibition was 2.83% (inactive).

Q: With `CC(=O)Nc1cccc(C(=O)OCC(=O)c2ccc3c(c2)OCO3)c1` as the compound, how does the inhibition read?
A: The inhibition was 5.14% (active).

Reference: PubChem BioAssay AID652136 (The Scripps Research Institute Molecular Screening Center, 2013)
